Screen size: about 5,500 compounds; about 2,000 (36%) were called active. Another 18% or so got no clear call; they are omitted. Rule as the data show it: active = normalized growth mostly below about 0.91 (no sharp cut-off); inconclusive = no clear call, values can overlap the other calls; inactive = mostly above about 0.92. Some of the results follow.
Experiment: chemical genetic growth profiling, strain panel (AID 1159580);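 also: tested at 20 µM; growth read once vehicle control cultures reached saturation at 30 °C; 1 = growth at the plate median or of vehicle wells; lower values mean less growth of the strain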
Details: S. cerevisiae deletion strains, growth OD
[1] = locus YHR030C, strain SLT2, hits give low values
[2] = locus YHR079C, strain IRE1, hits give low values
[3] = locus YJL095W, strain BCK1, hits give low values
[4] = locus YJR066W, strain TOR1, hits give low values
[5] = locus YLR113W, strain HOG1, hits give low values
[6] = locus YNL183C, strain NPR1, hits give low values
[7] = locus YOR231W, strain MKK1, hits give low values
[8] = locus YPL256C, strain CLN2, hits give low values

Measured: normalized growth

Clc1cccc(Nc2ncc(-c3ccc4c(c3)OCCCO4)s2)c1
active: [1] 0.67 | [5] 0.682 | [8] 0.717
inactive: locus YAR019C, strain CDC15, hits give low values 0.978 | locus YBL105C, strain PKC1, hits give low values 0.989 | locus YBR135W, strain CKS1, hits give low values 0.981 | locus YBR136W, strain MEC1, hits give low values 0.98 | locus YBR160W, strain CDC28, hits give low values 0.983 | locus YDL017W, strain CDC7, hits give low values 0.988 | locus YDL028C, strain MPS1, hits give low values 0.956 | locus YDL101C, strain DUN1, hits give low values 1 | locus YDL108W, strain KIN28, hits give low values 0.978 | locus YDL132W, strain cdc53, hits give low values 0.986 | locus YDL214C, strain PRR2, hits give low values 0.893 | locus YDR052C, strain DBF4, hits give low values 0.986 | locus YDR054C, strain cdc34, hits give low values 0.989 | locus YDR226W, strain ADK1, hits give low values 0.988 | locus YDR477W, strain SNF1, hits give low values 0.909 | locus YER123W, strain YCK3, hits give low values 0.864 | locus YER133W, strain GLC7, hits give low values 0.892 | locus YFL009W, strain cdc4, hits give low values 0.99 | locus YFL029C, strain CAK1, hits give low values 0.977 | locus YFR003C, strain YPI1, hits give low values 0.985 | locus YFR019W, strain FAB1, hits give low values 0.898 | locus YFR028C, strain CDC14, hits give low values 0.963 | locus YGR040W, strain KSS1, hits give low values 0.905 | locus YGR052W, strain FMP48, hits give low values 0.862 | locus YGR092W, strain DBF2, hits give low values 0.88 | [2] 0.663 | locus YHR082C, strain KSP1, hits give low values 0.951 | locus YHR205W, strain SCH9, hits give low values 0.824 | locus YIL147C, strain SLN1, hits give low values 0.973 | [3] 0.731 | locus YJL128C, strain PBS2, hits give low values 0.951 | locus YJL157C, strain FAR1, hits give low values 0.894 | locus YJR016C, strain ILV3, hits give low values 0.994 | locus YJR066W, strain TOR1 (second series), hits give low values 0.902 | [4] 0.95 | locus YKL048C, strain ELM1, hits give low values 0.965 | locus YKL067W, strain YNK1, hits give low values 0.927 | locus YKL101W, strain HSL1, hits give low values 0.923 | locus YKL193C, strain SDS22, hits give low values 0.985 | locus YKL203C, strain TOR2, hits give low values 1.01 | locus YLR133W, strain CKI1, hits give low values 0.866 | locus YLR403W, strain SFP1, hits give low values 0.881 | locus YML070W, strain DAK1, hits give low values 0.872 | locus YMR001C, strain CDC5, hits give low values 0.984 | locus YMR205C, strain PFK2 (second series), hits give low values 0.894 | locus YMR277W, strain FCP1, hits give low values 0.968 | locus YNL006W, strain LST8, hits give low values 0.995 | locus YNL020C, strain ARK1, hits give low values 0.86 | locus YNL161W, strain CBK1, hits give low values 0.982 | [6] 0.799 | locus YNL207W, strain RIO2, hits give low values 0.987 | locus YNL222W, strain SSU72, hits give low values 0.98 | locus YNL307C, strain MCK1 (second series), hits give low values 0.864 | locus YOL078W, strain AVO1, hits give low values 0.972 | locus YOL136C, strain PFK27, hits give low values 0.873 | locus YOR061W, strain CKA2, hits give low values 0.86 | locus YOR119C, strain RIO1, hits give low values 0.953 | [7] 0.759 | locus YOR329C, strain SCD5, hits give low values 0.984 | locus YPL031C, strain PHO85, hits give low values 0.889 | locus YPL153C, strain RAD53, hits give low values 0.872 | locus YPL204W, strain HRR25, hits give low values 0.86 | locus YPL209C, strain IPL1, hits give low values 0.983 | locus YPR025C, strain CCL1, hits give low values 0.968 | locus YPR106W, strain ISR1, hits give low values 0.971 | locus YPR111W, strain DBF20, hits give low values 0.959 | strain NNK1, hits give low values 0.974 | strain TSCII, hits give low values 0.971

CN/C(=C\[N+](=O)[O-])NCCSCc1csc(CN(C)C)n1
inactive: [1] 1.05 | [2] 1.04 | [3] 1.06 | [4] 0.927 | [5] 1.06 | [6] 0.996 | [7] 1.07 | [8] 1.08

CC(O)(P(=O)(O)O)P(=O)(O)O
inactive: locus YAL021C, strain ccr4, hits give low values 1.03 | locus YAL026C, strain drs2, hits give low values 0.993 | locus YAL030W, strain snc1, hits give low values 0.993 | locus YBL061C, strain skt5, hits give low values 0.993 | locus YBR009C, strain hhf1, hits give low values 0.976 | locus YBR023C, strain chs3, hits give low values 0.99 | locus YBR171W, strain sec66, hits give low values 0.992 | locus YBR231C, strain swc5, hits give low values 0.992 | locus YBR279W, strain paf1, hits give low values 0.997 | locus YCL011C, strain gbp2, hits give low values 0.99 | locus YCL016C, strain dcc1, hits give low values 0.988 | locus YCL061C, strain MRC1, hits give low values 1 | locus YCL069W, strain vba3, hits give low values 0.992 | locus YCR088W, strain abp1, hits give low values 0.989 | locus YDL005C, strain med2, hits give low values 1 | locus YDL040C, strain nat1, hits give low values 0.997 | locus YDR001C, strain nth1, hits give low values 0.988 | locus YDR069C, strain doa4, hits give low values 0.978 | locus YDR137W, strain rgp1, hits give low values 1 | locus YDR159W, strain sac3, hits give low values 0.955 | locus YDR195W, strain ref2 0.93 | locus YDR297W, strain sur2, hits give low values 0.993 | locus YDR334W, strain swr1, hits give low values 0.987 | locus YDR335W, strain msn5, hits give low values 0.991 | locus YDR392W, strain spt3, hits give low values 0.868 | locus YEL003W, strain gim4, hits give low values 0.982 | locus YEL037C, strain rad23, hits give low values 0.985 | locus YEL061C, strain CIN8 (second series), hits give low values 0.982 | locus YER015W, strain faa2, hits give low values 0.999 | locus YER016W, strain bim1, hits give low values 0.979 | locus YER111C, strain swi4, hits give low values 0.989 | locus YER155C, strain BEM2 (second series), hits give low values 0.969 | locus YFR010W, strain ubp6, hits give low values 0.993 | locus YGL167C, strain pmr1, hits give low values 0.982 | locus YGL173C, strain kem1, hits give low values 0.987 | locus YGL227W, strain vid30, hits give low values 0.993 | locus YGL240W, strain doc1, hits give low values 0.982 | locus YGL253W, strain hxk2, hits give low values 0.984 | locus YHR013C, strain ard1, hits give low values 0.954 | locus YHR027C, strain rpn1, hits give low values 0.996 | [1] 0.958 | [2] 0.961 | locus YHR142W, strain chs7, hits give low values 0.998 | locus YJL092W, strain hpr5, hits give low values 0.987 | locus YJL095W, strain BCK1 (second series), hits give low values 0.994 | [3] 0.995 | locus YJL115W, strain asf1, hits give low values 0.986 | locus YJL129C, strain trk1, hits give low values 0.989 | locus YJL154C, strain vps35, hits give low values 0.986 | locus YJL164C, strain tpk1, hits give low values 1 | locus YJL166W, strain qcr8, hits give low values 0.996 | locus YJL187C, strain SWE1, hits give low values 1 | [4] 0.93 | locus YKL160W, strain elf1, hits give low values 1.03 | locus YKR026C, strain gcn3, hits give low values 0.993 | locus YKR091W, strain srl3, hits give low values 0.995 | locus YLL001W, strain dnm1, hits give low values 0.98 | locus YLL026W, hits give low values 0.996 | locus YLL041C, strain sdh2, hits give low values 0.994 | locus YLR027C, strain aat2, hits give low values 0.999 | [5] 0.976 | locus YLR221C, strain rsa3, hits give low values 1.02 | locus YLR258W, strain gsy2, hits give low values 0.982 | locus YLR262C, strain YPT6 (second series), hits give low values 1 | locus YLR320W, strain mms22, hits give low values 0.983 | locus YLR342W, strain FKS1, hits give low values 1 | locus YLR357W, strain rsc2, hits give low values 0.981 | locus YLR370C, strain arc18, hits give low values 0.996 | locus YLR384C, strain iki3, hits give low values 0.995 | locus YML120C, strain ndi1, hits give low values 1.01 | locus YMR058W, strain fet3, hits give low values 0.998 | locus YMR125W, strain sto1, hits give low values 0.979 | locus YMR129W, hits give low values 0.994 | locus YMR205C, strain PFK2, hits give low values 0.967 | locus YMR231W, strain pep5, hits give low values 0.993 | locus YNL071W, strain lat1, hits give low values 0.993 | [6] 0.929 | locus YNL209W, strain ssb2, hits give low values 0.994 | locus YNL248C, strain rpa49, hits give low values 1.01 | locus YNL322C, strain KRE1 (second series), hits give low values 1 | locus YNR049C, strain mso1, hits give low values 0.985 | locus YOR001W, strain rrp6, hits give low values 1.02 | locus YOR070C, strain gyp1, hits give low values 0.992 | locus YOR080W, strain dia2, hits give low values 0.997 | locus YOR083W, strain WHI5, hits give low values 1.03 | locus YOR106W, strain vam3, hits give low values 1.02 | [7] 0.972 | locus YOR265W, strain rbl2, hits give low values 0.989 | locus YOR270C, strain vph1, hits give low values 0.99 | locus YOR290C, strain snf2, hits give low values 0.916 | locus YPL051W, strain arl3, hits give low values 1.01 | locus YPL078C, strain atp4, hits give low values 1.01 | locus YPL106C, strain sse1, hits give low values 0.985 | locus YPL240C, strain hsp82, hits give low values 0.983 | [8] 0.921
